According to PubChem BioAssay (EPA / NIEHS):
Active and inactive are the calls of the source. The calls were made as follows: active = hit-call score of the fitted dose curve at least 0.9, where 1 is the maximum; inactive = score below 0.9.

Key:
Details in all cases: mRNA level, 48 h; actives raise or lower the signal
[1] = read-out: Fatty Acid-Binding Protein 1 (FABP1), FABP1 (gene 2168); assay: LTEA_HepaRG_FABP1: Life Technologies and Expression Analysis (LTEA) Assay for Fatty Acid-Binding Protein 1 (FABP1) using HepaRG (AID 2283494)
Summary of the method: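 Differentiated human HepaRG cells were exposed in duplicate for 48 h in serum-free induction medium to 8-point half-log concentration series topping at 100 uM in 0.5% DMSO. FABP1 mRNA measured by TaqMan qRT-PCR, normalized to ACTB/GAPDH/POLR2A; bidirectional fit versus DMSO.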

[2] = read-out: Cytochrome P450 4A22 (Homo sapiens) (UniProt Q5TCH4); assay: LTEA_HepaRG_CYP4A22: Life Technologies and Expression Analysis (LTEA) Assay for Cytochrome P450 4A22 (CYP4A22) using HepaRG (AID 2283495)
Summary of the method: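 Gene expression measured by qRT-PCR against three housekeeping genes (ACTB, GAPDH, POLR2A), with gain or loss fitted relative to 0.5% DMSO vehicle. HepaRG cultures received 48 h chemical treatment, top concentration 100 uM, half-log steps, duplicate wells.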

[3] = read-out: Cytochrome P450 7A1 (Homo sapiens) (UniProt P22680); assay: LTEA_HepaRG_CYP7A1: Life Technologies and Expression Analysis (LTEA) Assay for Cytochrome P450 7A1 (CYP7A1) using HepaRG (AID 2283496)
Summary of the method: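 Gene expression endpoint in human HepaRG liver cells treated for 48 h with test chemicals (up to 100 uM, 0.5% DMSO). Values come from bidirectional concentration-response fitting versus DMSO.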

[4] = read-out: Glutathione S-Transferase (GSTA2), GSTA2 (gene 2939); assay: LTEA_HepaRG_GSTA2: Life Technologies and Expression Analysis (LTEA) Assay for Glutathione S-Transferase (GSTA2) using HepaRG (AID 2283497)
Summary of the method: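 Human HepaRG cells, plated 48 h, then exposed in serum-free induction medium for 48 h to eight half-log concentrations up to 100 uM in 0.5% DMSO, duplicate. GSTA2 mRNA by qRT-PCR, normalized to ACTB/GAPDH/POLR2A; bidirectional fit versus DMSO.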

[5] = read-out: Glutamate-cysteine ligase catalytic (GCLC), GCLC (gene 2729); assay: LTEA_HepaRG_GCLC: Life Technologies and Expression Analysis (LTEA) Assay for Glutamate-cysteine ligase catalytic (GCLC) using HepaRG (AID 2283498)
Summary of the method: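 Differentiated human HepaRG cells, plated 48 h then switched to serum-free induction medium, were exposed in duplicate for 48 h to 8 half-log concentrations topping at 100 uM in 0.5% DMSO. GCLC mRNA was quantified by qRT-PCR against ACTB, GAPDH and POLR2A.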

[6] = read-out: growth arrest and DNA damage 45 (GADD45G), GADD45G (gene 10912); assay: LTEA_HepaRG_GADD45G: Life Technologies and Expression Analysis (LTEA) Assay for growth arrest and DNA damage 45 (GADD45G) using HepaRG (AID 2283499)
Summary of the method: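 GADD45G transcript level by qRT-PCR (housekeeping-normalized: ACTB, GAPDH, POLR2A) after 48 h chemical treatment of a single HepaRG lot in serum-free induction medium; eight-point half-log series up to 100 uM in 0.5% DMSO, duplicates, up- or down-regulation scored.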

[7] = read-out: Glutamate-cysteine ligase regulatory (GCLM), GCLM (gene 2730); assay: LTEA_HepaRG_GCLM: Life Technologies and Expression Analysis (LTEA) Assay for Glutamate-cysteine ligase regulatory (GCLM) using HepaRG (AID 2283500)
Summary of the method: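 Human liver HepaRG cultures receive test chemicals for 48 hours at up to 100 uM in 0.5% DMSO. GCLM expression is measured by qRT-PCR and analysed for increases or decreases against vehicle.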

[8] = read-out: Glutathione S-transferase M3 (GSTM3), GSTM3 (gene 2947); assay: LTEA_HepaRG_GSTM3: Life Technologies and Expression Analysis (LTEA) Assay for Glutathione S-transferase M3 (GSTM3) using HepaRG (AID 2283501)
Summary of the method: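 GSTM3 transcript levels came from Fluidigm TaqMan qRT-PCR normalized to three housekeeping genes, fitted in both directions against DMSO. HepaRG cultures received chemicals for 48 h in serum-free induction medium (0.5% DMSO), 8 half-log concentrations up to 100 uM, duplicate.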

[9] = read-out: Heat shock 70 kDa protein 1 (HSPA1A), gene 3303; assay: LTEA_HepaRG_HSPA1A: Life Technologies and Expression Analysis (LTEA) Assay for Heat shock 70 kDa protein 1 (HSPA1A) using HepaRG (AID 2283502)
Summary of the method: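 HSPA1A induction in human HepaRG liver cells is measured after 48 h of chemical treatment (100 uM maximum, 0.5% DMSO vehicle). Expression comes from qRT-PCR normalized to endogenous controls.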

[10] = read-out: Hypoxia-inducible factor 1-alpha (Homo sapiens) (UniProt Q16665); assay: LTEA_HepaRG_HIF1A: Life Technologies and Expression Analysis (LTEA) Assay for Hypoxia-inducible factor 1 (HIF1A) Trancription factor using HepaRG (AID 2283503)
Summary of the method: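 HepaRG, 48 h exposure, 8-pt half-log series from 100 uM, 0.5% DMSO vehicle, duplicates. Readout: HIF1A transcript by qRT-PCR (Fluidigm array), housekeeping-normalised. Bidirectional curve fit vs DMSO baseline.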

[11] = read-out: 3-Hydroxy-3-Methylglutaryl-CoA Synthase 2 (HMGCS2), HMGCS2 (gene 3158); assay: LTEA_HepaRG_HMGCS2: Life Technologies and Expression Analysis (LTEA) Assay for 3-Hydroxy-3-Methylglutaryl-CoA Synthase 2 (HMGCS2) using HepaRG (AID 2283504)
Summary of the method: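 Readout is HMGCS2 transcript by qRT-PCR, housekeeping-normalised (ACTB/GAPDH/POLR2A) and fitted bidirectionally against 0.5% DMSO. Differentiated HepaRG cells received chemicals 48 h, duplicate wells, eight half-log concentrations topping at 100 uM.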

[12] = read-out: HGF (gene 3082); assay: LTEA_HepaRG_HGF: Life Technologies and Expression Analysis (LTEA) Assay for Hepatocyte Growth Facto (HGF) using HepaRG (AID 2283505)
Summary of the method: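 HGF transcript was quantified by TaqMan qRT-PCR against three housekeeping genes after 48 h treatment of HepaRG cells. Exposure ran in duplicate over eight half-log steps topping at 100 uM in 0.5% DMSO vehicle.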

[13] = read-out: Insulin Like Growth Factor 1 (IGF1), IGF1 (gene 3479); assay: LTEA_HepaRG_IGF1: Life Technologies and Expression Analysis (LTEA) Assay for Insulin Like Growth Factor 1 (IGF1) using HepaRG (AID 2283506)
Summary of the method: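 Using human HepaRG liver cells, IGF1 transcript induction or suppression is measured 48 h after dosing across eight concentrations capped at 100 uM. Values derive from bidirectional concentration-response fitting with DMSO as baseline.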

[14] = read-out: Intercellular Adhesion Molecule 1 (ICAM1), ICAM1 (gene 3383); assay: LTEA_HepaRG_ICAM1: Life Technologies and Expression Analysis (LTEA) Assay for Intercellular Adhesion Molecule 1 (ICAM1) using HepaRG (AID 2283507)
Summary of the method: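 ICAM1 transcript levels measured by qRT-PCR, normalized to three housekeeping genes (ACTB, GAPDH, POLR2A), after 48 h chemical exposure of HepaRG cells. Duplicate eight-point half-log series from 100 uM in 0.5% DMSO; gain or loss fitted against vehicle.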

[15] = read-out: Insulin-like growth factor-binding protein 1 (IGFBP1), IGFBP1 (gene 3484); assay: LTEA_HepaRG_IGFBP1: Life Technologies and Expression Analysis (LTEA) Assay for Insulin-like growth factor-binding protein 1 (IGFBP1) using HepaRG (AID 2283508)
Summary of the method: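 Read-out is qRT-PCR transcript level normalized to three housekeeping genes, fitted in both directions against 0.5% DMSO. Differentiated HepaRG cells received eight half-log concentrations (top 100 uM) in duplicate for 48 h in serum-free induction medium.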

[16] = read-out: Interleukin 6 (IL6), IL6 (gene 3569); assay: LTEA_HepaRG_IL6: Life Technologies and Expression Analysis (LTEA) Assay for Interleukin 6 (IL6) using HepaRG (AID 2283509)
Summary of the method: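 Differentiated human HepaRG cells, plated 48 h then switched to serum-free induction medium, were exposed in duplicate for 48 h to eight half-log concentrations up to 100 uM in 0.5% DMSO. IL6 mRNA measured by qRT-PCR, normalized to ACTB/GAPDH/POLR2A.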

[17] = read-out: Potassium channel subfamily K member 1 (KCNK1), KCNK1 (gene 3775); assay: LTEA_HepaRG_KCNK1: Life Technologies and Expression Analysis (LTEA) Assay for Potassium channel subfamily K member 1 (KCNK1) using HepaRG (AID 2283511)
Summary of the method: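 Differentiated human HepaRG cells in serum-free induction medium were exposed in duplicate for 48 h to 8 half-log concentrations up to 100 uM in 0.5% DMSO. KCNK1 mRNA was measured by TaqMan qRT-PCR, normalized to ACTB, GAPDH and POLR2A, and fitted bidirectionally versus DMSO.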

[18] = read-out: Keratin 19 (KRT19), KRT19 (gene 3880); assay: LTEA_HepaRG_KRT19: Life Technologies and Expression Analysis (LTEA) Assay for Keratin 19 (KRT19) using HepaRG (AID 2283512)
Summary of the method: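 KRT19 transcript measured by TaqMan qRT-PCR, referenced to three housekeeping genes, after HepaRG cells received test chemicals for 48 h. Eight half-log concentrations, top 100 uM, 0.5% DMSO vehicle; increases and decreases both fitted.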

[19] = read-out: JUN Transcription Factor, JUN (gene 3725); assay: LTEA_HepaRG_JUN: Life Technologies and Expression Analysis (LTEA) Assay for JUN Transcription Factor using HepaRG (AID 2283513)
Summary of the method: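 Human HepaRG liver cells receive test chemicals in 0.5% DMSO for 48 h across an eight-point range topping at 100 uM. Expression changes in JUN are scored in both directions against the DMSO vehicle.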

[20] = read-out: Interleukin 6 Receptor (IL6R), IL6R (gene 3570); assay: LTEA_HepaRG_IL6R: Life Technologies and Expression Analysis (LTEA) Assay for Interleukin 6 Receptor (IL6R) using HepaRG (AID 2283510)
Summary of the method: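 Concentration-response in human liver HepaRG cells: eight concentrations from 100 uM downward by half-logs, 48 h exposure, 0.5% DMSO vehicle. IL6R mRNA change measured by qRT-PCR and fitted in both directions relative to vehicle.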

Measured: AC50

Chain of Hypoxia-inducible factor 1-alpha (Homo sapiens) (Q16665 whole entry, looked up): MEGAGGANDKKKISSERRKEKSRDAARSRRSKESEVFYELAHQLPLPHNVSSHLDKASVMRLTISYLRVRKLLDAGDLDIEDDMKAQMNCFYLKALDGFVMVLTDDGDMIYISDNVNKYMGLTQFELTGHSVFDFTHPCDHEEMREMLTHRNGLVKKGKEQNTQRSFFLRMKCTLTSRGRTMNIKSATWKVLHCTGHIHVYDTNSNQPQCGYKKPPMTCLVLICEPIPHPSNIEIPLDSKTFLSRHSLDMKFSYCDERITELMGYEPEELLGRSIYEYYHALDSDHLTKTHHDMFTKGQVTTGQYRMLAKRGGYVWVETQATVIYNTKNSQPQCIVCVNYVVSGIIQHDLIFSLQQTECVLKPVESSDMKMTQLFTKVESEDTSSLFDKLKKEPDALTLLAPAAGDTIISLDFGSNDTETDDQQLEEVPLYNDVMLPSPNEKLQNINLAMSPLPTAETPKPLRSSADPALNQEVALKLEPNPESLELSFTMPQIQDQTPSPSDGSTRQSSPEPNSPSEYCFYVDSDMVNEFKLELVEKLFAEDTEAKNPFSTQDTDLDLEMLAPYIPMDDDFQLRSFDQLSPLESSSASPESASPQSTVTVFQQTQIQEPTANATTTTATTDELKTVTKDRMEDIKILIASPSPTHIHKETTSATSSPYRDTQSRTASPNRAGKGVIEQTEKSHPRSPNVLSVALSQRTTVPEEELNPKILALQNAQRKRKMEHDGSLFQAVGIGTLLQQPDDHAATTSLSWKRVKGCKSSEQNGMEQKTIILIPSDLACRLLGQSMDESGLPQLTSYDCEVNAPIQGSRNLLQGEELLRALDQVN

CC[C@H](C)C(=O)O[C@H]1C[C@H](O)C=C2C=C[C@H](C)[C@H](CC[C@@H](O)C[C@@H](O)CC(=O)O)[C@H]21
active: [1] 3.68 µM
inactive: [2] | [3] | [4] | [5] | [6] | [7] | [8] | [9] | [10] | [11] | [12] | [13] | [14] | [15] | [16] | [17] | [18] | [19]

c1ccc2cc3ccccc3cc2c1
inactive: [1] | [2] | [3] | [4] | [5] | [6] | [7] | [8] | [9] | [10] | [11] | [12] | [13] | [14] | [15] | [16] | [20] | [17] | [18] | [19]

NC(N)=O
inactive: [1] | [2] | [3] | [4] | [5] | [6] | [7] | [8] | [9] | [10] | [11] | [12] | [13] | [14] | [15] | [16] | [17] | [18] | [19]

OC(CCl)CCl
inactive: [1] | [2] | [3] | [4] | [5] | [6] | [7] | [8] | [9] | [10] | [11] | [12] | [13] | [14] | [15] | [16] | [17] | [18] | [19]

O=C(O)c1ccc2c(c1)nc(C(=O)NC1CCN(C3CC3)CC1)n2Cc1cc(-c2ccc(Cl)s2)on1
inactive: [1] | [2] | [3] | [4] | [5] | [6] | [7] | [8] | [9] | [10] | [11] | [12] | [13] | [14] | [15] | [16] | [20] | [17] | [18] | [19]

CCCOc1ccc(S(=O)(=O)N2CCN(CC)CC2)cc1-c1nc2c(CC)n(Cc3ccccn3)nc2c(=O)[nH]1
inactive: [4] | [5] | [7] | [8] | [10] | [11] | [12] | [14] | [16] | [17] | [18] | [19]
active: [1] 12.1 µM | [2] 9.92 µM | [3] 4.07 µM | [6] 77.9 µM | [9] 25.3 µM | [13] 14.5 µM | [15] 68.3 µM

CCCCCCCC/C=C\CCCCCCCC(=O)OC[C@@H](O)[C@H]1OC[C@H](O)[C@H]1O
inactive: [1] | [2] | [4] | [5] | [6] | [7] | [8] | [9] | [10] | [11] | [12] | [13] | [14] | [15] | [16] | [20] | [17] | [18] | [19]
